Target: T1, ETS1 (UniProt P14921)
T1 sequence: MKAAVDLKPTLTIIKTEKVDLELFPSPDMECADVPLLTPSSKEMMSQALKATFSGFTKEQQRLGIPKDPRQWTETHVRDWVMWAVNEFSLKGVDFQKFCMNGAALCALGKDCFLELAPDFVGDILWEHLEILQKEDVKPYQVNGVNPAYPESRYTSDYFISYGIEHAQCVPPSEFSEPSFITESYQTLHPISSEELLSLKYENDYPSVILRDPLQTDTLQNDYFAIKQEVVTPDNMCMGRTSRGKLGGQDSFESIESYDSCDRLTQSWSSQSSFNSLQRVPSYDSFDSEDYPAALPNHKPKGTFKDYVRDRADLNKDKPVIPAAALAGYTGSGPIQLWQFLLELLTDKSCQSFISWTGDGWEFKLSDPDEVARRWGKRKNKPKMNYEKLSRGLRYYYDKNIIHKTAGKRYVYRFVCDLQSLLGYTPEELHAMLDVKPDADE
Experiment: ETS1 binding intensity (PBM fluorescence), ETS1 alone (arbitrary fluorescence units); higher = stronger binding
Conditions: ETS1 concentration 1 nM; RUNX1 concentration 0 nM
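Wherever RUNX1 binding intensity (PBM fluorescence), RUNX1 alone is given: Full-length recombinant human RUNX1 bound to double-stranded 36-bp genomic probes on a high-density microarray, scored as Alexa488 fluorescence per spot via anti-RUNX1 antibody, median of four replicate spots.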

Sequence	ETS1 binding intensity
AGGCCCCGCCCCTTCCGCCCACAGAGCCCGCCACTT	779
ACCTGTGTTCTGGCAGGATGTGGTTGACCTCAGCAG	4140
CATACAGGATGCTGGGGTATGTAAAACAAACCACGG	708
CGGGTTGGGCAGGAAGCAGCATGACCGCAGTGGGTC	1740
CTGTCCCTAGCAGGATGTGGTTTGCACATTGCTGCT	3220
CTTGTGCCTACATCCTGTAGCTGTGGTTTAGGGACG	1420
TGACATTTCCGGCCCCACCTCGGCCCGCAGCGCCGC	1180
TGCTTCTGAGGAAGTGATCTGTGGTCAAAGAAAGAA	747
GGGCTCCCAGAAGGATGTGGTTTCTGAGTACGTTGG	582
CTCGCCCCATTTCCCGTAAATATCAGCCACAGACCA	546
GTGACGGATATCCACCGGGCCCTGTGGTTTCCAACA	394
ACAGGAAATGACATCAGAATCTCCAAACCACAACCA	1030
CTGCTGACCAAAACAGGATGTGGTCTACACAAAGTG	10300
GCCCCGGAAGCTCCTTAAGGAGGACCGTGTGGGTTT	605
CAGTGACAGGAAGTGGTTCAGCGGTTGTTTAGGGCT	7680
AGGTCTCCGGAAGTGGGTCTGCGGCGCGCGGGATGC	6040
TGGGGCTAGGCTTCCGGGGCTCTGCGGTCCTCGGCC	481
CTTCTACTTCCTGCCCCGCCCCCAGCTGTGGTCACA	1420
GTCCCCGACTTCCGCTCTCGGTTGGTGGTTGGCTTT	2370
GTGAATGAGGGGGAAGGAAGTGGTTTGGAAAAATAC	1890

Sequence	ETS1 binding intensity
CCCCGCCTCTTCCGCTTCTGTGGTCTGATCTGCCTG	704
CCAATGGGCAGGCGGAAACCGCGGGCTCGTGCTCCC	1580
GTCACAGGAAAGAAGGAGCCTCGCCTTAACCGCACC	447
GGGGCGGCTTCCGGCGGCGTGACCTGACCGCAAGAG	995
CCCAATTTCCTTTGCTCTGCTGTCTGCCAACCGCAA	418
GGAGCGCGCCGGAAACGCGCGGCTGCGGCCCGGGAG	4280
CACGCCTGCGGAAGATGAAAACCACACGTCATGCAG	448
GCTCCTCCCGGATATAAAGCCCCAAACCACGCCACT	724
GGCGCGGGCTGCTTCCGGTCTGCGGGCCTGAGGAGG	5650
GGGCCCGGGCCAGGAAGTGGTTTTGCAGAGGTGTTT	4630
CCCACCCGGAAATGAGCCAACAGTGGTTTCGCCCCG	1590
CCATATCTGGCTTCCTAAGGAGGAACCACAAACCGT	375
TCTGGGGGAGGGGAAGGATGTGGTTTGCAGAGCGGA	873
CTGTGAGGCGGAAGTGGCGGGCTCTGTGGGCGCAAG	3860
GACATCCAGGAAGTGGTGAGAAACCACGTGTGTGTT	1630
GTGGGAGCGGAAGCCTGAGCGGCCTGCGGCCTCCGG	863
ATGAACCACTTCCTGTGTGTTCCCACAGAGGTCAGG	2670
AACGACAAACCGGAAGTATGGTTTGCCGCCTGAAGC	17000
AGGAGCCGGAAGTCCCGCCCACGCACCCCCCGCAGG	5260
AGCTGTTTGGTCACAGGATGTGGTTATTAGAATAGG	4800

Target: RUNX1 (UniProt Q01196)
Experiment: RUNX1 binding intensity (PBM fluorescence), RUNX1 alone (arbitrary fluorescence units); higher = stronger binding
Conditions: RUNX1 concentration 2 nM; ETS1 concentration 0 nM
Experimental: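 Cooperative gcPBM on 36-bp genomic probes with neighbouring ETS1 and RUNX1 sites. Recombinant human RUNX1 (2 nM) was incubated alone or with ETS1 (25 nM) and detected with anti-RUNX1 antibody plus Alexa488 secondary. Values are medians over 4 replicate spots; the RUNX1+ETS1 data were normalised to the RUNX1-only data. The probes sit in constant array flanks that are not printed.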

Sequence of RUNX1 (Q01196 whole entry): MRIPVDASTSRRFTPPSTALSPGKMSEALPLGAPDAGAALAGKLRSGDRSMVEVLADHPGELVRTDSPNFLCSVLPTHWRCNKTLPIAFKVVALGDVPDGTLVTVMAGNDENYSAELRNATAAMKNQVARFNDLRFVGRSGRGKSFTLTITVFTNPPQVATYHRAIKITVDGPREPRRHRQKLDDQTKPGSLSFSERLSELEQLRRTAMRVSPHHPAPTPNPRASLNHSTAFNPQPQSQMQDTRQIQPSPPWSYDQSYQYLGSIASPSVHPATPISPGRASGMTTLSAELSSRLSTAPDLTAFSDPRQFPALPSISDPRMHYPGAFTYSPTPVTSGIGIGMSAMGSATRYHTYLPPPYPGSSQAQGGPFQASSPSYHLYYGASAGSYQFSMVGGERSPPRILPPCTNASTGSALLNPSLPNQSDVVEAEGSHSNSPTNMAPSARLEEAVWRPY

Sequence	RUNX1 binding intensity
AGGCCCCGCCCCTTCCGCCCACAGAGCCCGCCACTT	1100
ACCTGTGTTCTGGCAGGATGTGGTTGACCTCAGCAG	755
CATACAGGATGCTGGGGTATGTAAAACAAACCACGG	775
CGGGTTGGGCAGGAAGCAGCATGACCGCAGTGGGTC	959
CTGTCCCTAGCAGGATGTGGTTTGCACATTGCTGCT	962
CTTGTGCCTACATCCTGTAGCTGTGGTTTAGGGACG	887
TGACATTTCCGGCCCCACCTCGGCCCGCAGCGCCGC	955
TGCTTCTGAGGAAGTGATCTGTGGTCAAAGAAAGAA	891
GGGCTCCCAGAAGGATGTGGTTTCTGAGTACGTTGG	906
CTCGCCCCATTTCCCGTAAATATCAGCCACAGACCA	1350
GTGACGGATATCCACCGGGCCCTGTGGTTTCCAACA	822
ACAGGAAATGACATCAGAATCTCCAAACCACAACCA	1390
CTGCTGACCAAAACAGGATGTGGTCTACACAAAGTG	800
GCCCCGGAAGCTCCTTAAGGAGGACCGTGTGGGTTT	746
CAGTGACAGGAAGTGGTTCAGCGGTTGTTTAGGGCT	892
AGGTCTCCGGAAGTGGGTCTGCGGCGCGCGGGATGC	637
TGGGGCTAGGCTTCCGGGGCTCTGCGGTCCTCGGCC	662
CTTCTACTTCCTGCCCCGCCCCCAGCTGTGGTCACA	1490
GTCCCCGACTTCCGCTCTCGGTTGGTGGTTGGCTTT	894
GTGAATGAGGGGGAAGGAAGTGGTTTGGAAAAATAC	949

Sequence	RUNX1 binding intensity
CCCCGCCTCTTCCGCTTCTGTGGTCTGATCTGCCTG	1250
CCAATGGGCAGGCGGAAACCGCGGGCTCGTGCTCCC	956
GTCACAGGAAAGAAGGAGCCTCGCCTTAACCGCACC	1170
GGGGCGGCTTCCGGCGGCGTGACCTGACCGCAAGAG	2950
CCCAATTTCCTTTGCTCTGCTGTCTGCCAACCGCAA	2740
GGAGCGCGCCGGAAACGCGCGGCTGCGGCCCGGGAG	722
CACGCCTGCGGAAGATGAAAACCACACGTCATGCAG	960
GCTCCTCCCGGATATAAAGCCCCAAACCACGCCACT	1140
GGCGCGGGCTGCTTCCGGTCTGCGGGCCTGAGGAGG	672
GGGCCCGGGCCAGGAAGTGGTTTTGCAGAGGTGTTT	763
CCCACCCGGAAATGAGCCAACAGTGGTTTCGCCCCG	782
CCATATCTGGCTTCCTAAGGAGGAACCACAAACCGT	1040
TCTGGGGGAGGGGAAGGATGTGGTTTGCAGAGCGGA	1020
CTGTGAGGCGGAAGTGGCGGGCTCTGTGGGCGCAAG	703
GACATCCAGGAAGTGGTGAGAAACCACGTGTGTGTT	747
GTGGGAGCGGAAGCCTGAGCGGCCTGCGGCCTCCGG	692
ATGAACCACTTCCTGTGTGTTCCCACAGAGGTCAGG	742
AACGACAAACCGGAAGTATGGTTTGCCGCCTGAAGC	754
AGGAGCCGGAAGTCCCGCCCACGCACCCCCCGCAGG	857
AGCTGTTTGGTCACAGGATGTGGTTATTAGAATAGG	894

From the supplement of paper PMC10681739
